This is a sample that favours compounds with a hit; in the whole collection about 8% have one here.
MCF10A rerep – A quantitative high throughput screen for small molecules that induce DNA re-replication in MCF 10a normal breast cells. AID 624296, 2012. Potency, µM (top dose mostly 46.1 µM), hits mostly activators. MCF 10A DNA re-replication, Hoechst nuclear intensity, 48 h. hit rate 2.9% among 350,000; note: nearly all actives have a fitted effect of over 50% in size
KB-3-1 cytotox – qHTS assay for MDR1-selective chemotherapeutics: Primary screen using the parental adenocarcinoma cell KB-3-1; KB-3-1 viability, CellTiter-Glo ATP luminescence, 72 h; Potency, µM (titrated, usually from 46.1 µM), hits mostly cytotoxic; hit rate 1.4% among 400,000; note: nearly all actives have a fitted effect of over 60% in size
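Luminescent ATP read-out (CellTiter-Glo) measures survival of drug-naive KB-3-1 cells after 72 h compound exposure at 37 °C. Titration series was screened from lowest to highest concentration, with DMSO vehicle plates as background controls.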
SW480 rereplic – A quantitative high throughput screen for small molecules that induce DNA re-replication in SW480 colon adenocarcinoma cells; Potency, µM (highest dose often 46.1 µM), most hits filed as activators; SW480 DNA re-replication, Hoechst DNA content imaging, 48 h; AID 624297, 2012; hit rate 1.8% among 340,000; note: nearly all actives have a fitted effect of over 55% in size
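Image-based read-out: total Hoechst fluorescence of nuclei (405 nm excitation, 500-530 nm emission), with hits raising the fraction of high-intensity nuclei. SW480 colon cells incubated 48 hr with compounds at 37 C.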
HT1080NT lethal – qHTS for induction of synthetic lethality in tumor cells producing 2HG: qHTS for the HT-1080-NT fibrosarcoma cell line. Potency, µM (highest dose often 46.1 µM), usual class: cytotoxic. HT-1080-NT fibrosarcoma viability, CellTiter-Glo ATP luminescence, 48 h. hit rate 1.6% among 360,000. AID 686970, 2013;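 note: NT is the 2HG producing partner of a matched IDH1 knockdown line; nearly all actives have a fitted effect of over 55% in size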
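Toxicity toward the 2HG-producing NT line was scored as %Activity, normalised to DMSO and no-cell wells, from CellTiter-Glo luminescence after 48 hours' treatment.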
KB-V1 cytotox – qHTS assay for MDR1-selective chemotherapeutics: Primary screen using the drug-selected MDR subline cells KB-V1 | Potency, µM (titrated, usually from 46.1 µM), actives largely listed as cytotoxic | AID 1347076, 2019 | KB-V1 MDR cells viability, CellTiter-Glo, 72 h | hit rate 3.4% among 400,000; note: nearly all actives have a fitted effect of over 60% in size
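Cells of the MDR subline KB-V1 are plated, dosed with compound at multiple concentrations, and incubated 72 h at 37 degrees C; CellTiter-Glo is then added and luminescence read after 10 min.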
HT1080 IDH1KD tx – qHTS for induction of synthetic lethality in tumor cells producing 2HG: qHTS for the HT-1080-IDH1KD cell line | HT-1080 IDH1 knockdown viability, ATP luminescence, 48 h | AID 686971, 2013 | hit rate 2% among 360,000 | Potency, µM (series often up to 46.1 µM), actives largely listed as cytotoxic
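Using the IDH1-knockdown HT-1080 line run in the same batch and compound series as the NT line, viability after 48 h at 37 °C was determined by CellTiter-Glo luminescence and expressed as % activity.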
Large screens that a line does not name were inactive; ! = not confirmed by another sample. Calls come from the whole dose curve; as a rule, active = well fitted curve in the direction sought with a large enough effect; inconclusive = small, poorly fitted or top-dose-only effect, or another doubt; inactive = no such curve, though single readings can be large; an effect the other way counts as inactive or inconclusive.

CCC(=O)Nc1cc(-c2nn(C)c(=O)c3ccccc23)ccc1N1CCOCC1	none
O=C1N/C(=C/c2ccc(N3CCOCC3)o2)C(=O)N1c1cccc(Cl)c1	MCF10A rerep inconclusive, KB-3-1 cytotox inconclusive, SW480 rereplic 4.6µM, HT1080NT lethal inconclusive, HT1080 IDH1KD tx inconclusive
O=C(c1ccco1)N1CCN(Cc2nc3ccccc3c(=O)n2-c2ccc(F)cc2)CC1	KB-V1 cytotox inconclusive
COc1ccc(C2CC(=O)N(CC(=O)Nc3ccc(C(C)=O)cc3)c3ccccc3S2)cc1OC (stereo unspecified)	KB-V1 cytotox inconclusive (no result: MCF10A rerep, SW480 rereplic, HT1080NT lethal, HT1080 IDH1KD tx)
CC(C)(CO)NCc1c(OCc2ccc(Cl)cc2)ccc2ccccc12	MCF10A rerep inconclusive, KB-3-1 cytotox 23µM, SW480 rereplic inconclusive, HT1080NT lethal inconclusive, HT1080 IDH1KD tx inconclusive
COc1ccc(-c2cc(NC(=O)c3cncn3-c3ccccc3)ccc2OC)cc1	SW480 rereplic inconclusive
CCN(CC(=O)Nc1ccccc1OC)C(=O)c1cc(-c2ccccc2)nn1-c1ccccc1	MCF10A rerep inconclusive, SW480 rereplic inconclusive, HT1080NT lethal inconclusive, HT1080 IDH1KD tx inconclusive
O=C(Nc1c(Cl)ccc2nsnc12)c1ccc([N+](=O)[O-])o1	MCF10A rerep inconclusive, KB-3-1 cytotox inconclusive, SW480 rereplic inconclusive, KB-V1 cytotox inconclusive
CCC(=O)NC(c1ccc(C)cc1)c1cc([N+](=O)[O-])c2cccnc2c1O (stereo unspecified)	MCF10A rerep inconclusive, KB-3-1 cytotox inconclusive, SW480 rereplic inconclusive, HT1080NT lethal 16µM, HT1080 IDH1KD tx 13µM
CN(CC1COCCO1)c1nc2nonc2nc1N1CCSCC1 (stereo unspecified)	none
COc1ccc(-c2cc3nc(C)c(CCC(=O)NC4CCCCC4)c(C)n3n2)c(OC)c1	none (no result: MCF10A rerep, SW480 rereplic, HT1080NT lethal, HT1080 IDH1KD tx)
O=C(NC(=S)N1CCCC(O)C1)c1ccco1 (stereo unspecified)	none
COc1ccc(NC(=O)c2cccc(NS(=O)(=O)c3ccccc3)c2)cc1	KB-V1 cytotox inconclusive
Cc1ccc(C(=O)OC(C(=O)Nc2ccc(Cl)cc2C(F)(F)F)c2ccccc2)cc1 (stereo unspecified)	MCF10A rerep inconclusive, HT1080NT lethal inconclusive, HT1080 IDH1KD tx inconclusive
Cc1cccc(N2CCN(Cc3ccoc3)CC2)c1C	MCF10A rerep 21µM, SW480 rereplic inconclusive, HT1080 IDH1KD tx inconclusive
O=C(N/N=C/c1ccc([N+](=O)[O-])o1)c1sc2ccccc2c1Cl	MCF10A rerep inconclusive, KB-3-1 cytotox inconclusive, KB-V1 cytotox inconclusive, HT1080 IDH1KD tx inconclusive
O=C(c1ccccc1)N1N=C(c2ccccc2)CC1c1ccccc1O (stereo unspecified)	MCF10A rerep inconclusive, SW480 rereplic inconclusive, HT1080NT lethal 23µM, HT1080 IDH1KD tx 26µM
CC1CCCN(CCCNC(=O)c2ccc(NC(=O)C3=CSCCO3)cc2)C1 (stereo unspecified)	none
O=C1/C(=C\c2ccccc2)CN(C(=O)CCN2CCCCC2)C/C1=C/c1ccccc1	MCF10A rerep inconclusive, KB-3-1 cytotox inconclusive, SW480 rereplic inconclusive, HT1080NT lethal inconclusive, KB-V1 cytotox inconclusive, HT1080 IDH1KD tx 2.91µM
Cc1cccc(C)c1OCC(O)CN1CCN(c2ccccn2)CC1 (stereo unspecified)	none
O=C(NCC1CCCN1S(=O)(=O)c1cccs1)c1cccc(F)c1 (stereo unspecified)	SW480 rereplic inconclusive, KB-V1 cytotox inconclusive
CCNC(=S)NNC(=O)c1ccccn1	KB-V1 cytotox 12µM
O=C(c1ccncc1)N1N=C(c2ccc(Br)cc2)CC1c1ccccc1O (stereo unspecified)	MCF10A rerep inconclusive, HT1080NT lethal inconclusive, KB-V1 cytotox 21µM, HT1080 IDH1KD tx inconclusive
CCOc1ccc(NS(=O)(=O)c2ccc(-c3cnc(C4CC4)o3)cc2)cc1	MCF10A rerep 6.5µM, KB-3-1 cytotox inconclusive, HT1080NT lethal inconclusive, KB-V1 cytotox 16µM, HT1080 IDH1KD tx inconclusive
COc1ccc(C(CNS(=O)(=O)c2cccc(F)c2)N2CCCC2)cc1 (stereo unspecified)	none
COc1cc(N2N=C(c3ccccc3)CC2c2ccccc2)c(C=O)cc1C=O (stereo unspecified)	MCF10A rerep inconclusive, KB-3-1 cytotox inconclusive, KB-V1 cytotox inconclusive
COc1ccc(C(NC(=O)C2CCN(CCCOc3ccccc3)CC2)c2ccccn2)cc1 (stereo unspecified)	none (no result: MCF10A rerep, SW480 rereplic)
C(#Cc1ccc(C#CCN2CCOCC2)cc1)CN1CCOCC1	KB-V1 cytotox 18.4µM
Cc1ccc(-c2nnc(SCC(=O)N/N=C/c3ccccc3C(=O)O)n2-c2ccc(C)cc2)cc1	none
C=CCn1c(Cc2cccs2)nnc1SCC(=O)c1ccc2ccccc2c1	MCF10A rerep 12µM, KB-V1 cytotox inconclusive
Cc1cc(C)cc(NC(=O)c2ccc(CN3CCc4ccccc4C3)cc2)c1	MCF10A rerep 21µM, KB-3-1 cytotox inconclusive, HT1080NT lethal inconclusive, KB-V1 cytotox inconclusive, HT1080 IDH1KD tx 12µM
FC(F)(F)c1cccc(-c2nnc(-c3ccccc3)c(N3CCOCC3)n2)c1	none
CC(=O)N1N=C(c2ccco2)CC1c1cccs1 (stereo unspecified)	none
COc1cc(/C=C/C(=O)Nc2nc3ccc(S(=O)(=O)N(C)C)cc3s2)cc(OC)c1OC	MCF10A rerep inconclusive, KB-3-1 cytotox inconclusive, SW480 rereplic 10.3µM, HT1080NT lethal inconclusive, HT1080 IDH1KD tx 6.51µM
O=C(CS(=O)(=O)c1ccccc1)Nc1ncc([N+](=O)[O-])s1	none
COc1ccc(C(=O)NCCS(=O)(=O)NCc2ccc3c(c2)OCO3)cc1	none
O=C(N/N=C/c1ccc(Cl)c([N+](=O)[O-])c1)c1cc(-c2ccc3c4c(cccc24)CC3)n[nH]1	MCF10A rerep inconclusive, KB-3-1 cytotox inconclusive, SW480 rereplic inconclusive, HT1080NT lethal 5.2µM, KB-V1 cytotox inconclusive, HT1080 IDH1KD tx 8.2µM
O=C(CCSCc1ccccc1Cl)N1CCN(c2cccc(Cl)c2)CC1	MCF10A rerep inconclusive, KB-V1 cytotox 21µM!
COc1ccc2[nH]c(=O)cc(C(=O)O)c2c1	none
CC1(C(=O)NS(=O)(=O)c2cccc(Cl)c2)CCN1C(=O)Cc1cccs1 (stereo unspecified)	none (no result: MCF10A rerep, SW480 rereplic)
O=C(Nc1nc2cc3c(cc2s1)OCCO3)c1ccc([N+](=O)[O-])o1	MCF10A rerep 5.2µM, KB-3-1 cytotox 3.3µM, SW480 rereplic 1.5µM, HT1080NT lethal inconclusive, KB-V1 cytotox inconclusive, HT1080 IDH1KD tx inconclusive
CCOC(=O)C(C(=O)OCC)c1cc(Br)c2noc3c2c1C(=O)c1ccccc1-3	MCF10A rerep inconclusive, KB-3-1 cytotox 5.2µM, SW480 rereplic inconclusive, HT1080NT lethal 9.2µM, KB-V1 cytotox inconclusive, HT1080 IDH1KD tx 12µM
Cc1ccc(CNC(=O)c2sc3nc4n(c(=O)c3c2C)CCCCC4)cc1	none (no result: MCF10A rerep, SW480 rereplic, HT1080NT lethal, HT1080 IDH1KD tx)
